From PubChem BioAssay AID1159580 (chemical genetic matrix, 2015)
Several values for one entry are separate records, joined by “and”; a condition that tells them apart may be missing. Equal values may be shown once. The whole screen tested about 5,500 compounds, of which about 2,000 (36%) were called active. Not shown: some 18% with an inconclusive outcome. Cut-off read from the data, not from the text of the source: active = normalized growth mostly below about 0.91 (no sharp cut-off); inconclusive = no clear call, values can overlap the other calls; inactive = mostly above about 0.92. This is one part of the list.

Assay: chemical genetic growth profiling, strain panel (AID 1159580);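 note: tested at 20 µM; growth read once vehicle control cultures reached saturation at 30 °C; 1 = growth at the plate median or of vehicle wells; lower values mean less growth of the strain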
Conditions: S. cerevisiae deletion strains, growth OD

Measured: normalized growth

CNc1ccccc1C(=O)N1CCc2c([nH]c3ccccc23)C1=O
inactive: locus YAL021C, strain ccr4, stronger effect = lower value 0.962 | locus YAL026C, strain drs2, stronger effect = lower value 1 | locus YAL030W, strain snc1, stronger effect = lower value 0.995 | locus YBL061C, strain skt5, stronger effect = lower value 1 | locus YBR009C, strain hhf1, stronger effect = lower value 0.981 | locus YBR021W, strain FUR4, stronger effect = lower value 0.954 | locus YBR023C, strain chs3, stronger effect = lower value 1 | locus YBR171W, strain sec66, stronger effect = lower value 0.991 | locus YBR229C, strain ROT2, stronger effect = lower value 1.01 | locus YBR231C, strain swc5, stronger effect = lower value 0.996 | locus YBR279W, strain paf1, stronger effect = lower value 0.992 | locus YCL011C, strain gbp2, stronger effect = lower value 0.983 | locus YCL016C, strain dcc1, stronger effect = lower value 0.981 | locus YCL029C, strain bik1, stronger effect = lower value 0.996 | locus YCL069W, strain vba3, stronger effect = lower value 0.987 | locus YCR088W, strain abp1, stronger effect = lower value 1 | locus YDL005C, strain med2, stronger effect = lower value 0.997 | locus YDL035C, strain GPR1, stronger effect = lower value 0.995 | locus YDL040C, strain nat1, stronger effect = lower value 0.99 | locus YDL074C, strain BRE1, stronger effect = lower value 0.976 | locus YDL101C, strain DUN1, stronger effect = lower value 1.02 | locus YDL185W, strain tfp1, stronger effect = lower value 0.996 | locus YDL192W, strain arf1, stronger effect = lower value 0.975 | locus YDR001C, strain nth1, stronger effect = lower value 0.98 | locus YDR069C, strain doa4, stronger effect = lower value 0.966 | locus YDR101C, strain arx1, stronger effect = lower value 0.964 | locus YDR137W, strain rgp1, stronger effect = lower value 0.991 | locus YDR159W, strain sac3, stronger effect = lower value 1.03 | locus YDR162C, strain NBP2, stronger effect = lower value 1.01 | locus YDR195W, strain ref2 1.01 | locus YDR297W, strain sur2, stronger effect = lower value 1 | locus YDR318W, strain mcm21, stronger effect = lower value 0.997 | locus YDR334W, strain swr1, stronger effect = lower value 0.991 | locus YDR335W, strain msn5, stronger effect = lower value 0.996 | locus YDR388W, stronger effect = lower value 0.979 | locus YDR392W, strain spt3, stronger effect = lower value 0.908 | locus YDR502C, strain sam2, stronger effect = lower value 0.967 | locus YEL003W, strain gim4, stronger effect = lower value 0.987 | locus YEL037C, strain rad23, stronger effect = lower value 0.992 | locus YEL061C, strain CIN8 (second series), stronger effect = lower value 0.989 | locus YEL061C, strain CIN8, stronger effect = lower value 1.01 | locus YER015W, strain faa2, stronger effect = lower value 0.992 | locus YER016W, strain bim1, stronger effect = lower value 0.985 | locus YER110C, stronger effect = lower value 0.986 | locus YER111C, strain swi4, stronger effect = lower value 1 | locus YER155C, strain BEM2 (second series), stronger effect = lower value 1.01 | locus YER155C, strain BEM2, stronger effect = lower value 0.997 | locus YER167W, strain BCK2, stronger effect = lower value 1 | locus YFR010W, strain ubp6, stronger effect = lower value 0.965 | locus YGL078C, strain dbp3, stronger effect = lower value 0.971 | locus YGL086W, strain mad1, stronger effect = lower value 0.964 | locus YGL167C, strain pmr1, stronger effect = lower value 0.98 | locus YGL173C, strain kem1, stronger effect = lower value 0.997 | locus YGL227W, strain vid30, stronger effect = lower value 1 | locus YGL240W, strain doc1, stronger effect = lower value 1 | locus YGL248W, strain PDE1, stronger effect = lower value 1.02 | locus YGL253W, strain hxk2, stronger effect = lower value 0.989 | locus YGR078C, strain PAC10, stronger effect = lower value 1.01 | locus YGR135W, strain pre9, stronger effect = lower value 1 | locus YGR229C, strain SMI1, stronger effect = lower value 1 | locus YGR252W, strain gcn5, stronger effect = lower value 0.924 | locus YHR013C, strain ard1, stronger effect = lower value 0.958 | locus YHR027C, strain rpn1, stronger effect = lower value 0.991 | locus YHR030C, strain SLT2, stronger effect = lower value 1.01 and 0.995 | locus YHR079C, strain IRE1 (second series), stronger effect = lower value 0.981 | locus YHR079C, strain IRE1, stronger effect = lower value 0.986 | locus YHR094C, strain hxt1, stronger effect = lower value 0.984 | locus YHR129C, strain ARP1, stronger effect = lower value 1.01 | locus YHR142W, strain chs7, stronger effect = lower value 0.975 | locus YHR200W, strain rpn10, stronger effect = lower value 0.987 | locus YIL066C, strain RNR3, stronger effect = lower value 1.01 | locus YIL073C, strain SPO22, stronger effect = lower value 0.957 | locus YIL125W, strain kgd1, stronger effect = lower value 0.968 | locus YIR030C, strain dcg1, stronger effect = lower value 0.975 | locus YJL092W, strain hpr5, stronger effect = lower value 0.991 | locus YJL095W, strain BCK1 (second series), stronger effect = lower value 1.01 | locus YJL095W, strain BCK1, stronger effect = lower value 1.01 and 1.06 | locus YJL115W, strain asf1, stronger effect = lower value 0.976 | locus YJL129C, strain trk1, stronger effect = lower value 0.982 | locus YJL134W, strain LCB3, stronger effect = lower value 1.01 | locus YJL154C, strain vps35, stronger effect = lower value 0.989 | locus YJL164C, strain tpk1, stronger effect = lower value 0.963 | locus YJL166W, strain qcr8, stronger effect = lower value 0.992 | locus YJL168C, strain set2, stronger effect = lower value 0.989 | locus YJL187C, strain SWE1 (second series), stronger effect = lower value 1 | locus YJL187C, strain SWE1, stronger effect = lower value 0.981 | locus YJR043C, strain POL32, stronger effect = lower value 0.986 | locus YJR066W, strain TOR1, stronger effect = lower value 0.94 | locus YJR075W, strain HOC1, stronger effect = lower value 1 | locus YKL009W, strain mrt4, stronger effect = lower value 0.949 | locus YKL068W, stronger effect = lower value 1 | locus YKL085W, strain MDH1 (second series), stronger effect = lower value 0.994 | locus YKL085W, strain MDH1, stronger effect = lower value 0.994 | locus YKL160W, strain elf1, stronger effect = lower value 0.973 | locus YKR001C, strain vps1, stronger effect = lower value 0.941 | locus YKR026C, strain gcn3, stronger effect = lower value 1.01 | locus YKR091W, strain srl3, stronger effect = lower value 0.989 | locus YLL001W, strain dnm1, stronger effect = lower value 0.982 | locus YLL026W, stronger effect = lower value 1 | locus YLL041C, strain sdh2, stronger effect = lower value 1 | locus YLR027C, strain aat2, stronger effect = lower value 0.995 | locus YLR039C, strain RIC1, stronger effect = lower value 0.812 | locus YLR058C, strain SHM2, stronger effect = lower value 1.01 | locus YLR102C, strain apc9, stronger effect = lower value 0.977 | locus YLR113W, strain HOG1, stronger effect = lower value 1.1 | locus YLR221C, strain rsa3, stronger effect = lower value 1.01 | locus YLR258W, strain gsy2, stronger effect = lower value 0.993 | locus YLR262C, strain YPT6 (second series), stronger effect = lower value 0.975 | locus YLR262C, strain YPT6, stronger effect = lower value 0.823 | locus YLR268W, strain sec22, stronger effect = lower value 0.954 | locus YLR320W, strain mms22, stronger effect = lower value 1 | locus YLR330W, strain CHS5, stronger effect = lower value 1.01 | locus YLR342W, strain FKS1 (second series), stronger effect = lower value 0.998 | locus YLR342W, strain FKS1, stronger effect = lower value 0.991 | locus YLR357W, strain rsc2, stronger effect = lower value 0.973 | locus YLR370C, strain arc18, stronger effect = lower value 0.998 | locus YLR371W, strain rom2, stronger effect = lower value 0.986 | locus YLR384C, strain iki3, stronger effect = lower value 1.02 | locus YLR418C, strain cdc73, stronger effect = lower value 0.917 | locus YML016C, strain PPZ1, stronger effect = lower value 1.02 | locus YML032C, strain rad52, stronger effect = lower value 0.989 | locus YML120C, strain ndi1, stronger effect = lower value 0.983 | locus YML124C, strain tub3, stronger effect = lower value 0.985 | locus YMR058W, strain fet3, stronger effect = lower value 0.994 | locus YMR078C, strain ctf18, stronger effect = lower value 0.986 | locus YMR125W, strain sto1, stronger effect = lower value 0.965 | locus YMR129W, stronger effect = lower value 0.988 | locus YMR205C, strain PFK2, stronger effect = lower value 0.984 | locus YMR223W, strain ubp8, stronger effect = lower value 1 | locus YMR231W, strain pep5, stronger effect = lower value 0.999 | locus YMR263W, strain SAP30, stronger effect = lower value 1.01 | locus YMR307W, strain GAS1, stronger effect = lower value 0.949 | locus YNL067W, strain RPL9B, stronger effect = lower value 1.01 | locus YNL071W, strain lat1, stronger effect = lower value 0.993 | locus YNL153C, strain GIM3, stronger effect = lower value 1.01 | locus YNL183C, strain NPR1, stronger effect = lower value 1.01 | locus YNL209W, strain ssb2, stronger effect = lower value 0.985 | locus YNL233W, strain BNI4, stronger effect = lower value 0.996 | locus YNL248C, strain rpa49, stronger effect = lower value 0.986 | locus YNL250W, strain rad50, stronger effect = lower value 1 | locus YNL271C, strain bni1, stronger effect = lower value 0.989 | locus YNL298W, strain CLA4, stronger effect = lower value 0.977 | locus YNL307C, strain MCK1, stronger effect = lower value 0.985 | locus YNL322C, strain KRE1 (second series), stronger effect = lower value 1 | locus YNL322C, strain KRE1, stronger effect = lower value 1.01 | locus YNR049C, strain mso1, stronger effect = lower value 0.989 | locus YNR052C, strain pop2, stronger effect = lower value 1.02 | locus YOL006C, strain TOP1, stronger effect = lower value 0.974 | locus YOL012C, strain htz1 0.736 | locus YOL147C, strain pex11, stronger effect = lower value 0.979 | locus YOR001W, strain rrp6, stronger effect = lower value 1.01 | locus YOR061W, strain CKA2, stronger effect = lower value 1.01 | locus YOR069W, strain VPS5, stronger effect = lower value 1.01 | locus YOR070C, strain gyp1, stronger effect = lower value 0.985 | locus YOR080W, strain dia2, stronger effect = lower value 1 | locus YOR083W, strain WHI5, stronger effect = lower value 0.967 | locus YOR106W, strain vam3, stronger effect = lower value 0.924 | locus YOR136W, strain idh2, stronger effect = lower value 0.974 | locus YOR144C, strain elg1, stronger effect = lower value 0.979 | locus YOR184W, strain ser1, stronger effect = lower value 0.979 | locus YOR231W, strain MKK1, stronger effect = lower value 1.01 | locus YOR265W, strain rbl2, stronger effect = lower value 1 | locus YOR270C, strain vph1, stronger effect = lower value 0.979 | locus YOR290C, strain snf2, stronger effect = lower value 0.944 | locus YOR316C, strain cot1, stronger effect = lower value 0.982 | locus YPL051W, strain arl3, stronger effect = lower value 0.982 | locus YPL055C, strain LGE1, stronger effect = lower value 0.991 | locus YPL078C, strain atp4, stronger effect = lower value 0.973 | locus YPL106C, strain sse1, stronger effect = lower value 0.997 | locus YPL240C, strain hsp82, stronger effect = lower value 0.986 | locus YPL241C, strain CIN2, stronger effect = lower value 1 | locus YPL256C, strain CLN2, stronger effect = lower value 1 | locus YPR119W, strain clb2, stronger effect = lower value 0.978 | locus YPR141C, strain kar3, stronger effect = lower value 0.994 | locus YPR163C, strain tif3, stronger effect = lower value 0.99 | locus YPR167C, strain met16, stronger effect = lower value 0.989 | strain wtn01, stronger effect = lower value 0.961
